Only some compounds are listed: those with a hit (about 2.7% of all), similar ones and a draw of the others.
SENP7 block: SENP7 protease inhibition | Q9BQF6 | recombinant SENP7, Z-RLRGG-aminoluciferin luminescence, 40 min | inhibition, % at 5 µM | actives 1.5% (n = 330,000);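 active = inhibition above about 50% at the single test dose, limit read from the data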;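 also: plate controls were DMSO with enzyme for no effect and no enzyme buffer wells for full effect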
HSP90 inh: blocks HSP90-mediated luciferase refolding in reticulocyte lysate. Rabbit reticulocyte lysate, luciferase refolding luminescence, 3 h. inhibition, % at 5.6 µM. actives 0.91% (n = 290,000);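 active = inhibition above the screen-wide mean plus 3 SD, computed separately per campaign, cut at about 16% in these data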;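 also: 0% = DMSO wells and 100% = 60 µM geldanamycin wells; inhibitors lower the luminescence because luciferase stays unfolded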
SENP8 block-1: blocks the human protease SENP8; AID 2540; purified SENP8, Z-RLRGG-aminoluciferin cleavage, luminescence; actives 1.2% (n = 330,000); Q96LD8; inhibition, % at 10 µM; in the data active = inhibition above about 50%
SENP8 block-2: SENP8 (human) protease inhibition; Q96LD8; AID 602440; inhibition, % at 20 µM; actives 0.64% (n = 360,000); recombinant SENP8, Nedd8 substrate fluorescence; in the data active = inhibition mostly above about 40%, no sharp cut-off; inactive = mostly below about 27%
SENP6 block: inhibitors of human SENP6 protease. Q9GZR1. inhibition, % at 10 µM. actives 1.8% (n = 330,000). Recombinant SENP6 catalytic domain, aminoluciferin luminescence;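 active = inhibition above about 50% at the single tested dose, limit read from the data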;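 also: plate controls were DMSO wells with enzyme for no effect and DMSO wells lacking enzyme for full effect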
Target sequence (Q9GZR1 628-1112 limits assumed): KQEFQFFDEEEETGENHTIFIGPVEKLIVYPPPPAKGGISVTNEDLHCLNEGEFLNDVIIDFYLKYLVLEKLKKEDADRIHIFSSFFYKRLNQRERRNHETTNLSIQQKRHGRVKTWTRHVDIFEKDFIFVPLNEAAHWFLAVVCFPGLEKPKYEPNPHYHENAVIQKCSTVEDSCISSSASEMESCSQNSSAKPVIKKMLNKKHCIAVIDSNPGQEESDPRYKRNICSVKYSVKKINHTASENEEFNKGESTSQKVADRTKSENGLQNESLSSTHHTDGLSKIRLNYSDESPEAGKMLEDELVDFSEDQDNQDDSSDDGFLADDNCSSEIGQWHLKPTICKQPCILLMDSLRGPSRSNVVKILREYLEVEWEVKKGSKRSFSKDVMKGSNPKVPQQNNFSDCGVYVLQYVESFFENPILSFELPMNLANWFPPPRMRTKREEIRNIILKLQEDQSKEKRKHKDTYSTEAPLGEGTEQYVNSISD
SENP8 confirm: confirmation of human SENP8 protease inhibitors. shares compounds with SENP7 block. Recombinant SENP8, Z-RLRGG-aminoluciferin luminescence, 60 min. inhibition, % at 12.5 µM. actives 40% (n = 6,200);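 active = mean inhibition across replicates above about 50%, limit read from the data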
SENP6 confirm: confirmation of human SENP6 protease inhibitors; AID 488915; inhibition, % at 12.5 µM; shares compounds with SENP7 block; actives 58% (n = 6,200); recombinant SENP6, Z-RLRGG-aminoluciferin luminescence
SENP7 conf: confirmation of human SENP7 protease inhibitors. shares compounds with SENP7 block. recombinant SENP7, Z-RLRGG-aminoluciferin luminescence, 40 min. inhibition, % at 12.5 µM. actives 69% (n = 6,200). AID 488917
Casp3 select: inhibits human caspase-3 in SENP selectivity test; shares compounds with SENP7 block; purified caspase-3, Z-DEVD-aminoluciferin luminescence, 60 min; inhibition, % at 12.5 µM; actives 60% (n = 6,200); AID 488918;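 active = mean inhibition above about 50%, limit read from the data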;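 also: plate controls were enzyme with DMSO for no effect and wells without caspase-3 for full effect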
Luc interf: interferes with luciferase luminescence in SENP counter-screen; shares compounds with SENP7 block; Pre-incubated SENP8/Z-RLRGG-aminoluciferin, luciferase luminescence interference; inhibition, % at 12.5 µM; actives 39% (n = 6,200); AID 488919;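 active = mean inhibition above about 50% when retested at one dose, limit read from the data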;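 also: plate controls were DMSO wells with completed reaction for no effect and substrate without enzyme for full effect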
Starred values were filed as active, the others as inactive.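 The calls were made as follows, unless noted: active = mean inhibition above about 50% in the one-dose retest (limit read from the data); inactive = the rest.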

For COc1ccc(C(C(=O)NCC2CCCO2)N(Cc2cccs2)C(=O)c2snc(C(N)=O)c2N)cc1OC (configuration not stated) the results were SENP7 block -11.0, HSP90 inh -3.8, SENP8 block-1 -13.7, SENP8 block-2 -262.7 and SENP6 block 13.8.
For CCN1C(=O)c2cccc3c(S(=O)(=O)NCc4ccccn4)ccc1c23 the results were SENP7 block 4.2, HSP90 inh 1.0, SENP8 block-1 -7.4, SENP8 block-2 -442.1 and SENP6 block 3.6.
For O=c1c2ccccc2c2ccccc2c(=O)n1Cc1ccc2c(c1)OCO2 the results were SENP8 block-2 28.6.
For c1cncc(-c2csc(-c3cccnc3)n2)c1 the results were SENP7 block -11.4, HSP90 inh -0.3, SENP8 block-1 -11.0, SENP8 block-2 14.5 and SENP6 block -31.8.
CC(=O)NCCCc1nc2ccccc2n1Cc1ccccc1F was read as SENP7 block 55.2*, HSP90 inh -8.5, SENP8 block-1 -7.1, SENP8 block-2 11.9, SENP6 block -13.8, SENP8 confirm 8.7, SENP6 confirm 7.6, SENP7 conf -2.3, Casp3 select 2.5 and Luc interf 0.0.
Screening O=C(Nc1nnc(SCc2ccccc2)s1)c1cccs1 returned SENP7 block 52.7*, HSP90 inh -1.0, SENP8 block-1 69.1*, SENP8 block-2 -196.9, SENP6 block 86.4*, SENP8 confirm -4.4, SENP6 confirm 24.8, SENP7 conf 36.1, Casp3 select 29.7 and Luc interf 6.4.
`N#CC1=C2C=Cc3ccccc3N2CCCC1=O` gave SENP7 block 48.6, HSP90 inh -0.6, SENP8 block-1 14.0, SENP8 block-2 -18.1, SENP6 block 51.5*, SENP8 confirm 36.5, SENP6 confirm 36.4, SENP7 conf 76.2*, Casp3 select 68.4* and Luc interf 8.6.
O=C(CN1CCN(S(=O)(=O)c2ccc(F)cc2)CC1)Nc1ccc(Cl)cn1 was read as SENP7 block 4.2, HSP90 inh 3.5, SENP8 block-1 -2.4, SENP8 block-2 4.8 and SENP6 block -3.3.
Fc1ccccc1COc1ccc(C(=S)N2CCCC2)cc1 was read as SENP7 block 47.9, HSP90 inh 2.4, SENP8 block-1 64.3*, SENP8 block-2 7.9, SENP6 block 58.1*, SENP8 confirm 45.0, SENP6 confirm 35.1, SENP7 conf 59.8*, Casp3 select 26.2 and Luc interf 31.8.
For COc1ccc(C(=O)c2sc3nc(-c4ccccc4)ccc3c2N)cc1 the results were SENP7 block -4.4, HSP90 inh -6.0, SENP8 block-1 -11.0, SENP8 block-2 -143.6 and SENP6 block -4.5.
For O=[N+]([O-])c1ccc(COn2nnc3ccccc32)cc1 the results were SENP7 block -0.7, HSP90 inh -2.5, SENP8 block-1 -13.4, SENP8 block-2 14.1 and SENP6 block 14.6.
For CC(Sc1nc2c(c(=O)[nH]1)CCCC2)C(=O)Nc1ccc(Br)cn1 (configuration not stated) the results were SENP7 block 1.2, HSP90 inh -0.8, SENP8 block-1 -0.7, SENP8 block-2 20.5 and SENP6 block 18.9.
COc1ccc(-c2cc(-c3nc4ccccn4c3NCc3ccccc3)ccc2OC)cc1 was read as SENP7 block 5.3, SENP8 block-1 -5.6, SENP8 block-2 inactive and SENP6 block -6.7.
For NC[C@H](O)c1ccc(O)c(O)c1 the results were SENP7 block 9.6, SENP8 block-1 -1.1, SENP8 block-2 17.9 and SENP6 block -0.3.
Screening Fc1cccc(NC(=S)N2CCc3ccccc32)c1 returned SENP7 block 2.2, HSP90 inh -1.3, SENP8 block-1 9.7, SENP8 block-2 5.8, SENP6 block 56.9*, SENP8 confirm 11.7, SENP6 confirm 2.1, SENP7 conf 10.1, Casp3 select 3.4 and Luc interf 16.9.
`COc1ccc(NC(=O)/C=C/c2ccc3c(c2)OCO3)cc1` gave SENP7 block 79.0*, HSP90 inh 0.7, SENP8 block-1 45.1, SENP8 block-2 3.9, SENP6 block 67.3*, SENP8 confirm 28.6, SENP6 confirm 34.5, SENP7 conf 76.8*, Casp3 select 66.6* and Luc interf 71.6*.
`O=C(NCc1ccc(F)cc1)c1ccc(CS(=O)(=O)Cc2ccccc2F)o1` gave SENP7 block 0.1, HSP90 inh 4.7, SENP8 block-1 -2.6, SENP8 block-2 11.9 and SENP6 block -13.9.
`O=C(Nc1ccc(OC(=O)c2ccco2)cc1)c1ccco1` gave SENP7 block 85.8*, HSP90 inh 0.1, SENP8 block-1 29.0, SENP8 block-2 13.9, SENP6 block 82.8*, SENP8 confirm 66.9*, SENP6 confirm 61.7*, SENP7 conf 90.3*, Casp3 select 53.1* and Luc interf 79.5*.
For CSc1ccc(/C=N/NC(=O)c2cccc(O)c2)cc1 the results were SENP7 block 90.0*, HSP90 inh 5.7, SENP8 block-1 75.0*, SENP8 block-2 -257.0, SENP6 block 91.3*, SENP8 confirm 7.3, SENP6 confirm 81.3*, SENP7 conf 95.7*, Casp3 select 86.1* and Luc interf 83.1*.
For O=C(O)c1cc(/C=C/c2ccc(N3CCOCC3)cc2)nc2ccccc12 the results were SENP7 block 68.8*, HSP90 inh 11.7, SENP8 block-1 70.0*, SENP8 block-2 -417.8, SENP6 block 1.7, SENP8 confirm 79.0*, SENP6 confirm 78.5*, SENP7 conf 95.6*, Casp3 select 90.3* and Luc interf 83.1*.
`Fc1ccccc1NC(=S)Nc1cccc2cnccc12` gave SENP7 block 78.1*, HSP90 inh 4.1, SENP8 block-1 87.4*, SENP8 block-2 -250.0, SENP6 block 91.8*, SENP8 confirm 15.0, SENP6 confirm 41.0, SENP7 conf 26.3, Casp3 select 7.0 and Luc interf 16.1.
Screening O=C(CCNS(=O)(=O)c1cccc2nonc12)NCCc1ccc(Cl)cc1 returned SENP7 block -15.0, HSP90 inh 1.4, SENP8 block-1 1.6, SENP8 block-2 6.6 and SENP6 block -9.5.
CCCNC(=O)OCCC12CC3CC(CC(C3)C1)C2 was read as SENP7 block -2.0, HSP90 inh 1.2, SENP8 block-1 2.0, SENP8 block-2 32.2 and SENP6 block 6.8.

Screening data deposited in PubChem BioAssay by several laboratories.
